CBFb RUNX1 block = qHTS Assay for Compounds Blocking the Interaction Between CBF-beta and RUNX1 for the Treatment of Acute Myeloid Leukemia. Potency, µM (titrated, usually from 59.8 µM), inactives show at the top dose activity, negative = inhibition, hits mostly inhibitors. AlphaScreen CBFb-His/RUNX1-biotin binding, biochemical. 230,000 tested, under 10 active. AID 1477, 2009. Runt-related transcription factor 1 (Homo sapiens) + Core-binding factor subunit beta …; also: % of control where 0% means no effect
Target sequence (Q01196 whole entry, looked up): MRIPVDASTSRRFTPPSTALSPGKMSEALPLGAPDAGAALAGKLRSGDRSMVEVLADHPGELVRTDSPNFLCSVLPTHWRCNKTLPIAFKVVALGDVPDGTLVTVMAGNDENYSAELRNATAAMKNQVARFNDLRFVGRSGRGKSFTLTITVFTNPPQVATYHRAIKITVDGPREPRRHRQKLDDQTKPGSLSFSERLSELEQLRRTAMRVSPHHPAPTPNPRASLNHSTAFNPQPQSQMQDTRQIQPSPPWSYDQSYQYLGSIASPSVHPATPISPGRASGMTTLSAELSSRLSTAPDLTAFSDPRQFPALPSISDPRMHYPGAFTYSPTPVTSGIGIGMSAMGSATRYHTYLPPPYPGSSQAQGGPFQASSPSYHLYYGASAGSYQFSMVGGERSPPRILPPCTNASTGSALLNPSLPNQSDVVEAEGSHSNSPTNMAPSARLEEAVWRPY
Target sequence (Q13951 whole entry, looked up): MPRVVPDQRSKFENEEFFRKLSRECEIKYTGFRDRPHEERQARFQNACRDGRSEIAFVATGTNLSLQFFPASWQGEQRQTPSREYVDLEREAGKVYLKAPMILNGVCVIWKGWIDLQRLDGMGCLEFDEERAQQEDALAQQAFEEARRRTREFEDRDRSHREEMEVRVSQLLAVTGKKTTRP
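Compounds were screened at multiple concentrations against a preformed CBF-beta(His)/RUNX1(biotin) complex (30 nM of each) for 15 min at room temperature, followed by 90 min with nickel and streptavidin beads and AlphaScreen reading.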
JMJD2E inh = qHTS Assay for Inhibitors of Human Jumonji Domain Containing 2E (JMJD2E) | Lysine-specific demethylase 4E (Homo sapiens), B2RXH2 | JMJD2E catalytic domain, FDH-coupled NADH fluorescence (FDH is formaldehyde dehydrogenase) | Potency, µM (series often up to 57.1 µM), for inactives: at the highest dose activity change, negative = inhibition, actives largely listed as inhibitors | 230,000 tested, 1.6% active | AID 2147, 2009; active = well fitted inhibition curve with a large enough effect, not every such curve was filed as active; inconclusive = small, poorly fitted or top-dose-only effect, or another doubt; inactive = no such curve, though single readings can be large or run the other way;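 also: potency is read from the fitted curve at half-maximal effect; 0% = wells with enzyme and -100% = buffer wells without enzyme; nearly all actives have a fitted effect of over 50% in size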
Tau FP inhib = qHTS for Inhibitors of Tau Fibril Formation, Fluorescence Polarization | Microtubule-associated protein tau (Homo sapiens), P10636 | K18 P301L tau heparin fibrillization, Alexa594 FP, 6 h | Potency, µM (series often up to 57.7 µM), for the others: at the highest dose activity, negative = inhibition, hits mostly inhibitors | 280,000 tested, 0.39% active | AID 1468, 2008; also: potency is read from the fitted curve at half-maximal effect; % is scaled to controls: 0 for no effect and ±100 for the full control effect; nearly all actives have a fitted effect of over 55% in size
Target sequence (P10636 561-689 P618L limits assumed): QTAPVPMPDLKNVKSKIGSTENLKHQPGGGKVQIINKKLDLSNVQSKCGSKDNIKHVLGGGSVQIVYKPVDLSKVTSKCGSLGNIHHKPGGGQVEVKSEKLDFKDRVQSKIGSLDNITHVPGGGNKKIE
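K18 P301L tau (15 uM unlabeled/0.24 uM Alexa 594-labeled, final) + compound + heparin 20 uM final; 100 mM NaOAc pH 7; 6 hr 37 C; ThT 30 uM final added, 1 hr RT; FP ex 555/em 632 nm.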
Tau fibril ThT = qHTS for Inhibitors of Tau Fibril Formation, Thioflavin T Binding. Microtubule-associated protein tau (Homo sapiens), P10636. recombinant tau K18 P301L, heparin-induced fibrillization, ThT fluorescence. Potency, µM (titrated, usually from 57.4 µM), without a hit: at the top dose activity, negative = inhibition, actives largely listed as inhibitors. 270,000 tested, 2.1% active; also: potency is read from the fitted curve at half-maximal effect; % is scaled to controls: 0 for no effect and ±100 for the full control effect; nearly all actives have a fitted effect of over 55% in size
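Heparin-induced (20 uM) aggregation of recombinant human K18 P301L tau, 15 uM unlabeled with 0.24 uM labeled, pH 7 acetate buffer, 6 hr at 37 C with compound. Fibrils quantified by 30 uM ThT fluorescence after 1 hr ambient incubation.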
Tau fluor counter = Counterscreen qHTS for Inhibitors of Tau Fibril Formation, Fluorescence Polarization. 280,000 tested, 0.93% active. Potency, µM (titrated, usually from 57.7 µM), without a hit: at the highest dose activity change, negative = decrease. AID 1463, 2008. tau K18 P301L (four-repeat tau fragment) Alexa594 fluorescence, heparin fibrillization; also: potency is read from the fitted curve at half-maximal effect; % is scaled to controls: 0 for no effect and ±100 for the full control effect; nearly all actives have a fitted effect of over 55% in size
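Human K18 P301L tau (15 uM unlabeled plus 0.24 uM Alexa 594-labeled, final) in 100 mM sodium acetate pH 7 was mixed with compound and 20 uM heparin and incubated 6 hr at 37 C.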
LMNA splice mod = qHTS Assay for Modulators of Lamin A Splicing; HeLa LMNA splicing GFP/RFP minigene ratio, 48 h; Potency, µM (top dose mostly 46.1 µM), without a hit: at the top dose ratio change, negative = inhibition, hits mostly inhibitors; 200,000 tested, 0.01% active; active = well fitted inhibition curve with a large enough effect in the signal ratio, with a control signal flat, not every such curve was filed as active; inconclusive = small, poorly fitted or top-dose-only effect, or effect the other way, or a change in a side signal; the % refers to the signal ratio; also: potency is read from the fitted curve at half-maximal effect; % is scaled to controls: 0 for no effect and ±100 for the full control effect
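S3 HeLa stable clones carrying a lamin A-EGFP splicing minigene plus DsRed2 were seeded at 600 cells/well in Opti-MEM with 2% FBS, pin-dosed and incubated 48 h at 37°C. Acumen cytometry (488 nm) gave the GFP/RFP total-intensity ratio.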
* marks the source's active call; other numbers are inactive results; ? = inconclusive; . = no result given; [ ] = another dose, or the depositor's remark. Sampled rows, rich in hits. Any-hit rate of the full collection: about 3.2%. Unless noted, calls follow the shape of the dose curve; as a rule, active = well fitted curve in the direction sought with a large enough effect; inconclusive = small, poorly fitted or top-dose-only effect, or another doubt; inactive = no such curve, though single readings can be large; an effect the other way counts as inactive or inconclusive.

SMILES | CBFb RUNX1 block | JMJD2E inh | Tau FP inhib | Tau fibril ThT | Tau fluor counter | LMNA splice mod
CC(C)c1ccc(C2NC(=O)c3c(sc4c3CCN(C)C4)N2)cc1 (stereo unspecified) | . | . | -7% | ? | -8% | .
COc1cc(C2Nc3ccc4ncccc4c3C3=C2C(=O)CCC3)cc(OC)c1O (stereo unspecified) | 7% | -23% | 10% | ? | -6% | ?
COc1ccc(C(=O)NCc2nnc(SCC(=O)Nc3ccccc3)n2-c2ccc(F)cc2)cc1 | . | . | 0% | 4% | -12% | .
COc1cc2c(cc1OC)-c1c(OC)c(OC)cc3ccnc(c13)C2=O | -9%[21.7 µM] | ? | -21% | 7.1µM* | ? | ?
O=[N+]([O-])c1ccc(-c2ccc(/C=N/Nc3nc(N4CCCC4)nc(N4CCCC4)n3)o2)cc1 | 19% | -6% | 9% | ? | -15% | .
CC(=O)c1ccc(N=Nc2ccc(N(C)C)cc2)cc1 | -9% | ? | -7% | 1µM* | -26% | .
COc1ccc2[nH]c(C)c(CCN(Cc3cccs3)C(=S)Nc3cccc(F)c3)c2c1 | -22% | 0% | 2% | ? | 10µM*[quencher] | -26%
CN(C)c1ccc(N/C=C/C(=O)c2ccc(F)cc2)cc1 | -26% | 13µM* | -13% | 2µM* | ? | -7%
OC[C@H]1OC(O)(CN2CCOCC2)[C@H](O)[C@@H]1O (stereo partly specified) | 6% | . | . | . | . | .
CCN1CC2=C(OC(N)=C(C#N)C2c2cccs2)/C(=C\c2cccs2)C1 (stereo unspecified) | -24% | ? | -13% | 14µM* | ? | -7%
CCCOc1ccc(C(=O)Nc2c(C(=O)c3ccc(C)cc3)oc3ccccc23)cc1 | . | . | -14% | 4% | -20% | .
Cc1ccc(C(=O)ONc2ccc(N=O)cc2)cc1 | 4% | 3% | -3% | -27% | -12% | -8%
COc1ccc(Cc2nc3ccccc3n2C)cc1 | -3% | 0% | 0% | -5% | -5% | .
N#CC1=C(N)N(c2ccc(F)cc2)C2=C(C1c1ccc(O)cc1)S(=O)(=O)CC2 (stereo unspecified) | ? | 20µM* | ? | 16µM* | ? | ?
O=c1c(OC2OC(CO)C(O)C(O)C2O)c(-c2ccc(O)c(O)c2)oc2cc(O)cc(O)c12 (stereo unspecified) | ? | 8.9µM* | 4% | -18% | -9% | -2%
COc1cccc(C2CC(=O)N3CN(c4cccc(Cl)c4C)CSC3=C2C#N)c1OC (stereo unspecified) | -8% | ? | 32µM* | 28µM* | ? | 1%
NC(=O)COC(=O)c1ccc(Cl)c(S(=O)(=O)N(Cc2ccccc2)c2ccc(Cl)cc2)c1 | -13% | 6% | ? | -16% | ? | -14%
COc1cc(C2CC(=O)N(CC(=O)Nc3ccccc3F)c3ccccc3S2)cc(OC)c1OC (stereo unspecified) | . | . | 1% | -13% | -17% | .
C=CCCC(=O)Nc1nc(C)c(-c2csc(Nc3ccccc3OC)n2)s1 | -17% | ? | ? | 7.1µM* | 13µM*[quencher] | ?
O=C(NC(CSCc1ccccc1)C(=O)N/N=C/c1ccc(O)cc1O)c1ccc([N+](=O)[O-])cc1 (stereo unspecified) | -19% | ? | ? | ? | 13µM*[quencher] | ?
Cc1ccc(C(=O)Nc2c(-c3ccccc3)nc3ccccn23)cc1C | . | . | -7% | -15% | -23% | .
CCC(Sc1nncn2c1cc1occc12)C(=O)Nc1ccc(C)c(Cl)c1 (stereo unspecified) | . | . | ? | -9% | ? | .
N#CC1=C(N)SC(N)=C(C#N)C1c1ccoc1 | -16% | ? | ? | 22µM* | ? | -16%
C=CCn1c(C)cc(C2=NNC(=Nc3ccc(C)cc3)SC2)c1C | -17% | -6% | 1% | ? | -20% | 10%[9.22 µM]
CC(C)(C)OC(=O)N1C=CCC1CN1C(=O)COCC1=O (stereo unspecified) | 14% | . | . | . | . | .
SMILES | CBFb RUNX1 block | JMJD2E inh | Tau FP inhib | Tau fibril ThT | Tau fluor counter | LMNA splice mod
Cc1ccc(C)c(N2CCN(C(=O)C(C)n3c(C)c4cnn(-c5ccccc5)c(=O)c4c3C)CC2)c1 (stereo unspecified) | . | . | 0% | -14% | -15% | .
CNc1ccc(/C=C/C(=O)c2cccc3ccccc23)cc1[N+](=O)[O-] | -9% | 1% | 8% | 6.3µM* | -24% | -22%
C=CCn1c(COc2ccccc2)nnc1SCC(=O)N/N=C/c1ccc(C)cc1 | -8% | 1% | 9% | -14% | -11% | -1%
Cc1ccc(-c2nc(N)sc2-c2ccccc2)cc1C | -15% | 5% | 3% | ? | 10µM*[quencher] | ?
COc1cc(/C=N/c2oc(-c3ccccc3)cc2C#N)ccc1O | 10% | ? | 9% | 16µM* | ? | -13%
Cc1cc(C)n(-c2nnc(NCc3ccc(Cl)cc3)nn2)n1 | ? | 3% | 7% | ? | -16% | ?
CCCC[C@H](NC(=O)[C@@H]1CCCN1C(=O)[C@H]1CCCN1C(=O)[C@H](Cc1ccccc1)NC(=O)[C@@H](Cc1c[nH]c2ccccc12)NC(=O)[C@H](C)NC(=O)[C@H](CCCN=C(N)N)NC(=O)OC(C)(C)C)C(N)=O | 12% | . | . | . | . | .
CCc1ccc2c(c1)/C(=N/N(C)C(=S)NC)C(=O)N2 | -20% | 2% | -5% | 32µM* | -24% | -20%
CCC[C@@H]1C[C@@H](C(=O)N[C@@H]([C@H]2O[C@H](SC)[C@H](O)[C@@H](O)[C@H]2O)[C@@H](C)O)N(C)C1 | 7% | . | 6% | 0% | 1% | -29%
C[C@H](CCC(=O)O)C1CC[C@H]2C3CC[C@@H]4C[C@H](O)CC[C@]4(C)C3C[C@H](O)[C@]12C (stereo partly specified) | 14% | . | -1% | -5% | 3% | .
O=C(Nc1ccc(C(O)(C(F)(F)F)C(F)(F)F)cc1)c1ccc(Cl)c([N+](=O)[O-])c1 | -9% | -10% | -14% | ? | 13µM*[quencher] | ?
COc1ccc(Cl)cc1-n1cc(-c2ccccc2)nc1SCC(=O)Nc1ccc(C)cc1 | . | . | ? | 5% | -18% | -14%[46 µM]
CCc1ccc(-c2csc3[n+]2CCN3C(C)=O)cc1 | -3% | -3% | ? | 25µM* | -20% | 3%
Cc1nc(N=Nc2ccc(C(=O)O)cc2)c(COP(=O)(O)O)c(C=O)c1O | 2% | 28µM* | -14% | ? | -20% | -12%
COc1ccc(NC(=O)C2CCN(C3=NS(=O)(=O)C(c4ccc(C)c(C)c4)=C3C)CC2)cc1OC | . | . | -2% | -5% | 9% | 3%[46 µM]
Cc1ccc(S(=O)(=O)Nc2ccc(NC(=O)Nc3ccc(F)cc3F)cc2)cc1 | -5% | 1% | ? | -5% | 11µM*[quencher] | -9%
CC1=C(c2ccc(C)c(C)c2)S(=O)(=O)N=C1N1CCC(C(=O)NCCc2ccco2)CC1 | . | . | ? | -17% | 0% | 1%[46 µM]

From PubChem BioAssay
